Hit rate of the full screen: of about 52,000 compounds, about 4,300 (8.3%) were called active. The sample as a whole holds a higher share of actives than the screen did. Unmarked numbers belong to inactive results. Rule as the data show it: active = survival mostly below about 52% (no sharp cut-off); inactive = mostly above about 56%.
Each compound was assayed on DeltatarO mutant (assay: growth inhibition of S. aureus wild type versus tarO mutant, primary screen, teichoic acid synthesis inhibitors, RN4220, OD600 (AID 463173)). Conditions: OD600, 18 h, hits give low values, screened at 18.75 µg/mL (by protocol).

| Structure (SMILES) | survival |
| --- | --- |
| Cc1nc2nc(NC(=O)C(C)C)[nH]n2c(=O)c1Cc1ccccc1 | 98% |
| Nc1ncc(Cc2ccccc2)s1 | 75% |
| COc1ccc(N2CCN(S(C)(=O)=O)CC2)cc1 | 86% |
| CCN1CCN(c2ccc(NC(=O)COc3ccccc3)cc2)CC1 | 106% |
| Cc1ccc(-c2nc3cc(Cl)ccc3o2)cc1NC(=O)COc1ccc(F)cc1 | 53% |
| Cc1cccc(CC(=O)NC2CC(=O)N(c3ccccc3)C2)c1 (configuration not stated) | -5% (active) |
| c1cc(CNC2CCCCC2)co1 | 72% |
| COc1cccc(CNC(=O)CCn2c(=O)c3cccn3c3cccnc32)c1OC | 98% |
| CC(=O)c1ccc(N2CCN(S(=O)(=O)c3ccc4[nH]c5c(c4c3)CCCC5)CC2)cc1 | 64% |
| COC(=O)c1cccc(Nc2c(-c3ccc(OC)cc3)nc3nc[nH]n23)c1 | 64% |
| COc1ccc(-c2cc(=O)oc3c4c(ccc23)OCN(Cc2cccc(OC)c2)C4)cc1 | 38% (active) |
| CCOc1ccc(-c2nc3ccccc3c(=O)o2)cc1 | 68% |
| Cc1cc2c(cc1C)-n1c(-c3ccccc3)c3c(=O)n(C)c(=O)n(C)c3c1C(c1ccco1)N2 (configuration not stated) | 80% |
| CCc1ccc(NC(=O)CCn2c(=O)c3cccn3c3ccccc32)cc1 | 48% |
| O=C(COc1ccc(S(=O)(=O)NC2CCCCC2)cc1)Nc1ccc(C(F)(F)F)cc1 | 64% |
| CC(=O)Nc1ccc(NC(=O)c2ccc3c(c2)CCN3S(=O)(=O)c2ccc(Cl)cc2)cc1 | 113% |
| CCCCc1ccc(NC(=O)c2ccc3c(c2)CCN3S(=O)(=O)c2ccccc2)cc1 | 53% |
| CCOC(=O)c1cc(S(=O)(=O)Nc2ccccc2OCC)[nH]n1 | 72% |
| CCOCCc1nn2c(=O)cc(COC(=O)c3ccc4c(c3)OCO4)nc2s1 | 128% |
| COc1ccc(Cn2c(CCC(=O)NCc3ccc(Cl)cc3)nc3cccnc32)cc1 | 112% |
| COc1ccc(NC(=O)c2c(NCc3cccs3)sc3c2CCCCC3)c(OC)c1 | 69% |
| CCn1c(CNc2ccc(C)cc2)nnc1SCc1ccccc1 | 115% |
| O=C(Nc1ccc(Cl)c(-c2nc3cc(Cl)ccc3o2)c1)c1cc2ccccc2o1 | 70% |

| Structure (SMILES) | survival |
| --- | --- |
| N#Cc1nc(/C=C/c2ccc(F)cc2)oc1N1CCCCC1 | 93% |
| O=C(c1ccc2c(c1)N(Cc1ccccc1F)C(=O)c1ccccc1S2=O)N1CCC(Cc2ccccc2)CC1 (configuration not stated) | 77% |
| O=C(COc1ccc([N+](=O)[O-])cc1)N1CCC(c2nc3ccccc3s2)CC1 | 82% |
| Cc1cccc(NS(=O)(=O)c2ccc3[nH]c(=O)[nH]c3c2)c1C | 78% |
| COC(=O)c1ccccc1NC(=O)Cn1cnc2sc(C)c(S(=O)(=O)N3CCC(C)CC3)c2c1=O | 59% |
| COc1ccc(C2c3[nH]c4ccccc4c3CCN2C(=O)CCC2CCCC2)cc1 (configuration not stated) | 95% |
| COc1ccc(CNc2nc(-c3ccc(Cl)cc3)cc(C(F)(F)F)n2)cc1 | 29% (active) |
| Cc1cccc(CSc2ncc(Cl)c(C(=O)Nc3nnc(C)s3)n2)c1 | 73% |
| CCOC(=O)c1ccc(N2C(=O)c3n[nH]c(-c4ccco4)c3C2c2ccc(C)cc2)cc1 (configuration not stated) | 69% |
| COc1ccc(N2CCN(C(=O)CCn3nc(C)c(S(=O)(=O)N4CCCC4)c3C)CC2)cc1 | 73% |
| CCC1CCCCN1C(=O)CSc1nc(-c2ccc(OC)cc2)cc(C(F)(F)F)n1 (configuration not stated) | 1% (active) |
| Cc1ccc(-c2c(C(=O)NCCc3ccccc3)oc(=O)c3ccccc23)cc1 | 91% |
| Cc1nc(CC(=O)Nc2cc(Cl)ccc2C)cs1 | 45% (active) |
| CCOC(=O)/C(C#N)=C\c1ccc(-c2cccc(C(F)(F)F)c2)o1 | 84% |
| CCn1ccc2cc(S(=O)(=O)N3CCCN(C(=O)Nc4ccc(C)cc4)CC3)ccc21 | 73% |
| CC(C)c1ccc(NC(=O)C(Cc2ccccc2)n2cccc2)cc1 (configuration not stated) | 23% (active) |
| COc1cc(OC)cc(C(=O)Nc2cc3c(cc2N2CCCCC2)n(C)c(=O)n3C)c1 | 83% |
| Cc1cccc(C)c1NC(=O)c1ccc2c(c1)nnn2C1CCCC1 | -5% (active) |
| CC1=C(c2ccc(C)cc2)S(=O)(=O)NC1=NCc1cccc(F)c1 | 92% |
| O=C(Cn1ncc2c3ccccc3n(Cc3ccccc3F)c2c1=O)N1CCCCC1 | 120% |
| CCOc1ccc(NC(=O)CCNS(=O)(=O)c2cccc3nonc23)cc1 | 70% |
| O=C(Nc1cccc(Cl)c1)C(Cc1ccccc1)n1cccc1 (configuration not stated) | 11% (active) |
| COc1ccc(CCNC(=O)c2ccc3c(c2)nc2n3CCCCC2)cc1OC | 75% |

| Structure (SMILES) | survival |
| --- | --- |
| COc1ccc2c(c1)N(C)/C(=C1/SC(=Nc3ccc(C)cc3)N(C)C1=O)S2 | 102% |
| CCOC(=O)c1c(NC(=O)c2cc3ccccc3c(=O)o2)sc2c1CCC(C(C)(C)C)C2 (configuration not stated) | 53% |
| Cc1ccc(CNC(=O)CSc2c3c(nc4cc(Cl)ccc24)CCCC3)cc1 | 80% |
| O=C(CCn1c(=O)c2cccn2c2cccnc21)NCc1ccccc1F | 100% |
| COc1ccccc1C(=O)N(c1ccc(C)cc1)S(=O)(=O)c1ccc(Cl)cc1 | 74% |
| Cc1cccc(C)c1OCc1cc(=O)n2c3c(sc2n1)CCCC3 | -17% (active) |
| CCOC(=O)c1ccc(-n2c(CCC(=O)O)ccc2-c2ccc(Br)cc2)cc1 | 19% (active) |
| Cc1ccc(CCNC(=O)CSCc2nc(-c3ccc(C)cc3)oc2C)cc1 | 26% (active) |
| CN1CCN(C(c2ccccc2)c2sc3nc(-c4ccco4)nn3c2O)CC1 (configuration not stated) | 75% |
| CSc1ccc(CCNC(=O)CCc2c(C)nc3c(c(C)nn3-c3ccc(C)c(C)c3)c2C)cc1 | 91% |
| COc1ccc(N(Cc2nnc3n2CCCCC3)C(=O)Nc2cccc(C)c2)cc1Cl | 81% |
| CCOC(=O)c1ccc(OCC2c3cc(OC)c(OC)cc3CCN2C(=O)Cc2ccc(F)cc2)cc1 (configuration not stated) | 68% |
| CC(=O)Nc1nonc1NC(C)=O | 87% |
| COc1ccccc1N1CCN(c2nc(-c3ccc(C)cc3)nc3ccccc23)CC1 | 83% |
| C=C(C)Cn1c(SCC(=O)Nc2cccc(Cl)c2)nc2sc3c(c2c1=O)CCCC3 | 126% |
| CCOc1cc(CNC(=O)c2ccc3nc(C(C)C)oc3c2)cc(OCC)c1OCC | 47% (active) |
| Cc1ccc(S(=O)(=O)CC(=O)Nc2sc3c(c2C#N)CCCCC3)cc1 | 72% |
| Cc1ccccc1Nc1c(-c2cccc(O)c2)nc2ccc(Br)cn12 | 64% |
| O=S(=O)(Nc1ccc2nc[nH]c2c1)c1ccccc1 | 95% |
| CCOC(=O)c1c(NC(=O)c2nc(SCC)ncc2Cl)sc2c1CCCC2 | 91% |
| CCC(O)(CCN1CCCCC1)c1ccccc1 (configuration not stated) | 80% |
| COc1ccc(OC)c(NC(=O)C2=C(C)C(=O)OC23CCN(C(C)C)CC3)c1 | 32% (active) |
| Cc1cccc(-n2c(CCN3C(=O)c4ccccc4C3=O)nc3ccccc3c2=O)n1 | 87% |

| Structure (SMILES) | survival |
| --- | --- |
| Cc1ccc(OCC(=O)Nc2nc(-c3ccc(Br)cc3)ns2)cc1C | 110% |
| CC(C)CN1C(=O)c2ccc(Br)cc2C1=O | 67% |
| O=C(NC1CCCC1)c1ccc2c(=O)n(Cc3ccccc3)c(SCc3ccccc3F)nc2c1 | 0% (active) |
| COc1cc(OC)c(NC(=O)Cn2cnc3sc(C)c(S(=O)(=O)N4CCN(C)CC4)c3c2=O)cc1Cl | 157% |
| CCS(=O)(=O)c1ncc(Cl)c(C(=O)Nc2c(C(=O)c3ccc(C)cc3)oc3ccccc23)n1 | 50% (active) |
| CCN1C(=O)c2ccccc2S(=O)(=O)c2ccc(C(=O)NCc3ccc(F)cc3)cc21 | 59% |
| Cc1ccc(C(=O)Nc2nnc(S(=O)(=O)N3CCc4ccccc43)s2)cc1 | 26% (active) |
| Cc1ccc(NC(=O)CSc2nnc3scc(-c4ccccc4)n23)cc1 | 15% (active) |
| COc1ccc(-c2cc(C(F)(F)F)nc(SCC(=O)N3CCCCC3)n2)cc1 | 74% |
| CS(=O)(=O)N1CCc2cc(C(=O)N3CCN(c4ccccc4F)CC3)ccc21 | 45% |
| O=C(COc1ccc(Cl)cc1)Nc1ccc(C(=O)OCc2cc(=O)n3ccsc3n2)cc1 | 88% |
| CCOc1ccc(Cn2c(=O)oc3ccccc32)cc1 | 117% |
| CCCCCNC(=O)C1CCC(Cn2c(=O)c3sccc3n(CC)c2=O)CC1 (configuration not stated) | 49% |
| COc1ccc(N2CCN(C(=O)c3ccc4c(c3)N(Cc3cccc(Cl)c3)C(=O)c3ccccc3S4(=O)=O)CC2)cc1 | 83% |
| Cc1nn(-c2ccc(Cl)cc2)c2nc(-c3cccnc3)cc(C(F)(F)F)c12 | 39% (active) |
| CCOc1ccc(-c2nc3c(c(CC)nn3-c3ccccc3)c3cc(OC)c(OC)cc23)cc1 | 78% |
| CNC(=O)Cc1nc2ccccc2[nH]1 | 87% |
| COc1cccc(-c2cc(C(=O)Nc3ccc(OC)cc3OC)no2)c1 | 56% |
| CN(C)C(=O)CSc1n[nH]c(-c2ccccc2)n1 | 103% |
| CCOc1ccc(NC(=O)C(=O)NCCc2csc3nc(-c4ccccc4F)nn23)cc1 | -1% (active) |
| CCOC(=O)c1ccccc1NC(=O)c1sc2nc3n(c(=O)c2c1C)CCCCC3 | 37% (active) |
| O=C(c1ccc2c(c1)N(Cc1ccccc1)C(=O)c1ccccc1S2(=O)=O)N1CCCCCC1 | 70% |
| Cc1cc(C)cc(N2CCn3c2nc2c3c(=O)n(CCCc3ccccc3)c(=O)n2C)c1 | 67% |

Reference: PubChem BioAssay AID463173 (ICCB-Longwood Screening Facility, Harvard Medical School, 2010)
